Screening results: PubChem, National Center for Advancing Translational Sciences (NCATS)
SW480 rerep: induces DNA re-replication in SW480 colon adenocarcinoma cells; SW480 DNA re-replication, Hoechst DNA content imaging, 48 h; Potency, µM (doses to about 46.1 µM), for inactives: at the top dose re-replication activation, hits mostly activators; actives 1.8% (n = 340,000); AID 624297; further: % of control where 0% means no effect; nearly all actives have a fitted effect of over 55% in size
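Readout is total intensity of Hoechst-stained nuclei, excited at 405 nm and collected at 500-530 nm. Compound treatment lasted 48 hr at 37 C in 5% CO2 before staining.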
KB-V1 cytotox: KB-V1 MDR subline cytotoxicity. Potency, µM (highest dose often 46.1 µM), usual class: cytotoxic. AID 1347076. actives 3.4% (n = 400,000). KB-V1 MDR cells viability, CellTiter-Glo, 72 h; further: on the % scale 0 is the no-effect control and ±100 the full control effect; nearly all actives have a fitted effect of over 60% in size
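Potencies derive from concentration-effect curves fitted to normalized luminescence (CellTiter-Glo) of KB-V1 cells treated for 72 h at 37 degrees C in phenol-red-free DMEM containing 10% FBS.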
KB-3-1 cytotox: kills parental KB-3-1 adenocarcinoma cells | KB-3-1 viability, CellTiter-Glo ATP luminescence, 72 h | Potency, µM (series often up to 46.1 µM), actives largely listed as cytotoxic | actives 1.4% (n = 400,000) | AID 1347075; further: on the % scale 0 is the no-effect control and ±100 the full control effect; nearly all actives have a fitted effect of over 60% in size
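Here the drug-naive KB-3-1 line serves as comparator for MDR sub-line selectivity; cells received compound titrations, 72 h at 37 °C, then CellTiter-Glo readout.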
MCF10A rereplic: DNA re-replication induction in MCF 10a cells; MCF 10A DNA re-replication, Hoechst nuclear intensity, 48 h; Potency, µM (series often up to 46.1 µM), for the others: at the top dose activity, positive = re-replication, usual class: activators; actives 2.9% (n = 350,000); further: % of control where 0% means no effect; nearly all actives have a fitted effect of over 50% in size
RGS4 inhibitor: blocks human RGS4-accelerated GTP hydrolysis; P49798; Transcreener GDP fluorescence polarization, RGS4-accelerated GTP hydrolysis; Potency, µM (top dose mostly 114 µM), for inactives: at the highest dose activity change, negative = inhibition, actives largely listed as inhibitors; actives 0.039% (n = 390,000); AID 504845; further: on the % scale 0 is the no-effect control and ±100 the full control effect; nearly all actives have a fitted effect of over 75% in size
Target sequence (P49798 whole entry, looked up): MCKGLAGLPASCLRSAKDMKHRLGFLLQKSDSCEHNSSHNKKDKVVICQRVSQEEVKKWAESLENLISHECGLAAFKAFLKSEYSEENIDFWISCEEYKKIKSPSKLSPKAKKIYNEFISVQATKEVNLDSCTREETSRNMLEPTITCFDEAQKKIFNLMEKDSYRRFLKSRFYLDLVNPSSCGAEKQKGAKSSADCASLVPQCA
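MLSMR compounds (23 nl, pin-transferred) preincubated 10 min at room temperature with a 500nM (2x) first reagent, then RGS4 at 900nM (2x) plus Transcreener GDP mix added; fluorescence polarization (620/688 nm) read before and after 90 min at 30 °C.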
PTAP TSG101 blk: blocks PTAP/TSG101 interaction to inhibit HIV-1 budding; Q99816; Fluorescence polarization, FITC-PTAP peptide / Tsg101 binding; Potency, µM (top dose mostly 115 µM), for inactives: at the highest dose activity change, negative = inhibition, hits mostly inhibitors; 340,000 tested, under 10 active; active means well fitted inhibition curve with a large enough effect in the main read-out, with a control signal flat, not every such curve was filed as active; inconclusive means small, poorly fitted or top-dose-only effect, or effect the other way, or a change in a side signal; inactive means no such curve, though single readings can be large or run the other way; further: % of control where 0% means no effect
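Fluorescence polarization binding of Tsg101 binding domain (10 uM final) to FITC-labeled PTAP peptide (50 nM final) in HEPES pH 7.5 buffer with NaCl, Tween 20, EDTA, TCEP. Compounds added before peptide; binding 20 min at RT.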
* = called active by the depositor. In the library only some 6.6% were active in any assay of this set; here they are far more common. Unless noted, the call rests on the fitted dose curve; in most records, active means well fitted curve in the direction sought with a large enough effect; inconclusive means small, poorly fitted or top-dose-only effect, or another doubt; inactive means no such curve, though single readings can be large; an effect the other way counts as inactive or inconclusive. Potency means the concentration at half of the fitted maximal effect.

How did O=C(NC1CCCCC1)C(c1ccc2ncccc2c1)N(Cc1ccccc1)C(=O)c1cccs1 (configuration not stated) do in these assays?
SW480 rerep: inconclusive; KB-V1 cytotox: 23.1µM*; KB-3-1 cytotox: inactive; MCF10A rereplic: inconclusive; RGS4 inhibitor: -14.0%; PTAP TSG101 blk: -11.0%

Results for CCN(C(=O)COC(=O)CCOc1ccc(C(C)(C)C)cc1)c1c(N)n(Cc2ccccc2)c(=O)[nH]c1=O ?
SW480 rerep: -0.3%; KB-V1 cytotox: inactive; KB-3-1 cytotox: 25.9µM*; MCF10A rereplic: 23.1µM*; RGS4 inhibitor: 19.5%; PTAP TSG101 blk: 1.1%

Results for COc1cccc(Sc2nc(N(C)C)ncc2S(=O)(=O)c2ccc(Cl)cc2)c1 ?
RGS4 inhibitor: 27.2%

What do the screens show for `CC(=O)N1N=C(c2ccc(C(C)(C)C)cc2)OC1(C)C`?
SW480 rerep: inconclusive; KB-V1 cytotox: inactive; KB-3-1 cytotox: inactive; MCF10A rereplic: inconclusive; RGS4 inhibitor: -9.4%; PTAP TSG101 blk: -0.8%

Results for O=C(CN1CCc2ccccc2C1)Nc1cc(S(=O)(=O)N2CCOCC2)ccc1N1CCOCC1 ?
SW480 rerep: -4.0%; KB-V1 cytotox: inconclusive; KB-3-1 cytotox: inactive; MCF10A rereplic: 9.0%; RGS4 inhibitor: -28.4%; PTAP TSG101 blk: 0.7%

How did Cn1nc([N+](=O)[O-])nc1Oc1ccc(C(C)(C)C)cc1 do in these assays?
SW480 rerep: -1.6%; KB-V1 cytotox: 14.6µM*; KB-3-1 cytotox: inactive; MCF10A rereplic: inconclusive; RGS4 inhibitor: -19.6%; PTAP TSG101 blk: -2.1%

How did Cc1ccc(NC(=O)CCl)c(C)c1 do in these assays?
SW480 rerep: inconclusive; KB-V1 cytotox: inconclusive; KB-3-1 cytotox: 16.4µM*; MCF10A rereplic: inconclusive; RGS4 inhibitor: 0.2%; PTAP TSG101 blk: 0.7%

How did CCCC1(CCC)NC(=O)N(CC(=O)N2CCc3ccccc32)C1=O do in these assays?
SW480 rerep: 0.5%; KB-V1 cytotox: 16.4µM*; KB-3-1 cytotox: inactive; MCF10A rereplic: -1.2%; RGS4 inhibitor: 4.7%; PTAP TSG101 blk: 0.3%

How did CC1CC=CC2C1C(=O)N(Cc1ccccc1)C2c1ccc2ccccc2c1 (configuration not stated) do in these assays?
RGS4 inhibitor: -21.8%

What do the screens show for `CCn1c(=O)c(C(=O)NNC(=O)c2ccccc2)c(O)c2ccccc21`?
SW480 rerep: 27.5%; KB-V1 cytotox: inconclusive; KB-3-1 cytotox: inactive; MCF10A rereplic: 22.7%; RGS4 inhibitor: -7.9%; PTAP TSG101 blk: 0.5%

Results for CCC(NC(=O)c1cccc(Cn2nc(C)c([N+](=O)[O-])c2C)c1)c1ccc(C(C)C)cc1 (configuration not stated) ?
SW480 rerep: -5.4%; KB-V1 cytotox: 2.91µM*; KB-3-1 cytotox: inactive; MCF10A rereplic: 3.8%; RGS4 inhibitor: -24.5%; PTAP TSG101 blk: 1.0%

How did C=CC1=C(C(=O)O)N2C(=O)[C@@H](NC(=O)C(N=O)c3csc(N)n3)[C@H]2SC1 (some centres not stated) do in these assays?
SW480 rerep: -0.8%; MCF10A rereplic: -4.8%

What do the screens show for `COc1ccc(NC2=NCC(Cc3ccc(Br)cc3)S2)cc1` (configuration not stated)?
SW480 rerep: inconclusive; KB-V1 cytotox: inactive; KB-3-1 cytotox: 23.1µM*; MCF10A rereplic: inconclusive; RGS4 inhibitor: 24.1%; PTAP TSG101 blk: 3.7%

What do the screens show for `Cc1ccc(C)c(OCCn2cc(C(=O)c3cccs3)c3ccccc32)c1`?
KB-V1 cytotox: inactive; KB-3-1 cytotox: inactive; RGS4 inhibitor: -17.0%

How did O=C1C(Cl)=C(Nc2ccccc2)C(=O)c2ccccc21 do in these assays?
SW480 rerep: inconclusive; KB-V1 cytotox: inconclusive; KB-3-1 cytotox: inconclusive; MCF10A rereplic: 4.11µM*; RGS4 inhibitor: 3.7%; PTAP TSG101 blk: -1.3%
